Results filed as inconclusive are left out. Where a call stands in place of a potency, no number is given. The source made the active and inactive calls. Calls come from the whole dose curve; as a rule, active = well fitted curve in the direction sought with a large enough effect; inconclusive = small, poorly fitted or top-dose-only effect, or another doubt; inactive = no such curve, though single readings can be large; an effect the other way counts as inactive or inconclusive.

Metallo-beta-lactamase type 2 (Klebsiella pneumoniae), sequence (C7C422 whole entry, looked up): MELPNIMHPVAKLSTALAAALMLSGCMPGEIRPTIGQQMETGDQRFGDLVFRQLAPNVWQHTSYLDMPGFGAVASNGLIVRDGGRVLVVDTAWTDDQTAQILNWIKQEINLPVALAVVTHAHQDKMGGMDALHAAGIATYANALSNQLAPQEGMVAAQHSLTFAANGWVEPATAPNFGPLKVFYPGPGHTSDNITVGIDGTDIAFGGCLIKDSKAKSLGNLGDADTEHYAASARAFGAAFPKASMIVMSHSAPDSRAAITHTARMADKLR

One assay addresses Metallo-beta-lactamase type 2 (Klebsiella pneumoniae) (UniProt C7C422). Put plainly: qHTS to identify inhibitors of the New Delhi Metallo-beta-lactamase (NDM): assay validation screen against the NCATS LOPAC Collection (AID 1794843).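 Note: nitrocefin turnover by NDM-1 measured as 485 nm absorbance at plateau.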 The following applies: NDM-1 enzyme, nitrocefin hydrolysis, absorbance 485 nm; series mostly up to 38.4 µM. Summed up: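 Enzyme 2 nM final, 50 mM HEPES pH 7.0, 1 uM ZnSO4, 0.01% Tween20; cpds in DMSO, preincub w/ enzyme; + nitrocefin (50 uM stock); A485 at plateau; no-enzyme column as blank.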
In the case of `O=[N+]([O-])c1ccc(-c2nc(-c3ccc(F)cc3)c(-c3ccncc3)[nH]2)cc1`, the call was inactive.
The same measure, in the same setting: as for `COC(=O)C1=CO[C@@H](O)[C@@H]2C(CO)=CC[C@H]12`, the entry is “inactive”; as for `Clc1ccc2c(c1)N=C(N1CCNCC1)c1ccccc1N2`, “inactive”; as for `CC(C)N(CCC(=O)c1ccc2ccccc2c1)Cc1ccccc1`, “inactive”.
Take `O=C1NC(c2cccc([N+](=O)[O-])c2)=CCN1c1ccccc1O`: the compound was called inactive.
Same read-out and setting: as for `Nc1ncnc2n[nH]c(Nc3ccc(F)cc3)c12`, the entry is “inactive”; as for `O=C1NC(=O)/C(=C/c2ccc3c(c2)OC(F)(F)O3)S1`, “inactive”.
With `N[C@@H](Cn1ccc(=O)c(O)c1)C(=O)O`, the result was inactive.
For `C[N+](C)(C)CCO`, the outcome was inactive.
Same read-out and setting: as for `CCN(CC)CCNC(=O)c1ccc(NS(C)(=O)=O)cc1`, the entry is “inactive”; as for `COc1ccccc1N1CCN(CCN2C(=O)CC3(CCCC3)CC2=O)CC1`, “inactive”; as for `NC(N)=NCCCCN=C(N)N`, “inactive”.
Take `CN(C)c1cc2c(Nc3ccc4c(cnn4Cc4ccccc4)c3)ncnc2cn1`: the call was inactive.
Same read-out and setting: as for `Cc1nn(-c2ccccc2)c(C)c1/C=N/N1CCN(Cc2ccccc2)CC1`, the entry is “inactive”; as for `COc1cccc2c1[C@@H]1CN(CCCCn3c(=O)[nH]c4c(sc5ncc(-c6ccccc6)nc54)c3=O)C[C@@H]1CO2`, “inactive”.
Still for that read-out and setting: to `Cn1cnc2c(NCc3ccccc3)nc(NCCO)nc21` belongs “inactive”.

In another assay the target is Glutathione peroxidase 1 (Homo sapiens) (UniProt P07203). Briefly: Primary qHTS Assay for Inhibitors of Recombinant Selenoprotein Glutathione Peroxidase 1 (GPX1) (AID 1845191). Note: nearly all actives have a fitted effect of over 65% in size. Note: potency is the fitted concentration of half-maximal effect. The note with it: recombinant GPX1, GR-coupled NADPH fluorescence, 15 min; series mostly up to 48.8 µM. In a few lines: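 NADPH consumption tracked by fluorescence at 340/450 nm between t=0 and t=15 min, room temperature. Final mix: 10 nM GPX1, 100 nM glutathione reductase, 1 mM GSH, 0.5 mM NADPH, 0.5 mM cumene hydroperoxide, 0.01% BSA; 30 min compound–enzyme preincubation.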
Glutathione peroxidase 1 (Homo sapiens), sequence (P07203 whole entry, looked up): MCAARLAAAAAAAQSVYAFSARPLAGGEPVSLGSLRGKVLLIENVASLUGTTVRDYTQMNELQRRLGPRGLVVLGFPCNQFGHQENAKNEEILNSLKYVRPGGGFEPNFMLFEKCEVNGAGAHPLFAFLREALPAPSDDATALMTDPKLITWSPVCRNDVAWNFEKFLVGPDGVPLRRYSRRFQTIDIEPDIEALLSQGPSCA
Background: In qHTS, concentration-response curves come from the screen itself.
As for `O=[N+]([O-])c1ccc(-c2nc(-c3ccc(F)cc3)c(-c3ccncc3)[nH]2)cc1`, the Potency result was “inactive”.
As to `COC(=O)C1=CO[C@@H](O)[C@@H]2C(CO)=CC[C@H]12`, the Potency result is “inactive”.
On the same count and under the same terms, to `O=C(Nc1ccc(Cl)cc1)Nc1ccc(Cl)c(C(F)(F)F)c1` belongs “inactive”.
As for `O=C(O)c1ccccc1Nc1cc(Cl)ccc1C(=O)O`, the Potency entry was “inactive”.
The same measure, in the same setting: to `Fc1ccc(C(c2ccc(F)cc2)N2CCNCC2)cc1` belongs “inactive”.
The same measure, in the same setting: to `Clc1ccc2c(c1)N=C(N1CCNCC1)c1ccccc1N2` belongs “inactive”; to `COc1cc(C(=O)NC2CCCNC2)cc(OC)c1OC` (configuration not stated), 12.8 µM (active); to `CC(C)N(CCC(=O)c1ccc2ccccc2c1)Cc1ccccc1`, “inactive”.
`O=C1NC(c2cccc([N+](=O)[O-])c2)=CCN1c1ccccc1O`: the Potency result was “inactive”.
For the compound `Nc1ncnc2n[nH]c(Nc3ccc(F)cc3)c12`, the Potency result is “inactive”.
On the same count and under the same terms, to `CC(C)C(=O)OCc1cccc(OC(=O)[C@@H]2N3C(=O)[C@@H](NC(=O)Cc4ccccc4)[C@H]3SC2(C)C)c1` belongs “inactive”.
`O=C1NC(=O)/C(=C/c2ccc3c(c2)OC(F)(F)O3)S1`: the Potency result was “inactive”.
On the same count and under the same terms, as for `CN1CCC(Nc2ncc3ncnc(Nc4ccc(F)c(Cl)c4)c3n2)CC1`, the entry is “inactive”; as for `N[C@@H](Cn1ccc(=O)c(O)c1)C(=O)O`, “inactive”.
Same read-out and setting: as for `C[C@@H](O[C@H]1OCCN(Cc2n[nH]c(=O)[nH]2)[C@H]1c1ccc(F)cc1)c1cc(C(F)(F)F)cc(C(F)(F)F)c1`, the entry is “inactive”; as for `CO[C@@]1(NC(=O)CSC[C@@H](N)C(=O)O)C(=O)N2C(C(=O)O)=C(CSc3nnnn3C)CS[C@@H]21`, 22.7 µM (active); as for `O=C(Nc1ccc(S(=O)(=O)N2CCOCC2)cc1)c1cc(Cl)ccc1NS(=O)(=O)c1ccc(Cl)s1`, “inactive”.
For `CN1CCCN=C1/C=C/c1cccs1`, the Potency result was “inactive”.
With `CCOC(=O)NNc1nncc2ccccc12`, the Potency entry was “inactive”.
Take `C[N+](C)(C)CCO`: the Potency entry was “inactive”.
Same read-out and setting: to `Nc1c2ccccc2nc2ccccc12` belongs 22.7 µM (active); to `Cc1cc2nc3ccc(=[N+](C)C)cc-3sc2cc1N`, 28.6 µM (active).
On the same count and under the same terms, to `O=C(O)CCCC[C@@H]1SC[C@@H]2NC(=O)N[C@@H]21` belongs “inactive”; to `CCN(CC)CCNC(=O)c1ccc(NS(C)(=O)=O)cc1`, “inactive”; to `COc1ccccc1N1CCN(CCN2C(=O)CC3(CCCC3)CC2=O)CC1`, “inactive”.
Take `[O-][n+]1cccc(/C(Cl)=N/OC[C@@H](O)CN2CCCCC2)c1`: the Potency entry is “inactive”.
On the same count and under the same terms, as for `O=C(OCC1(COC(=O)c2cccnc2)CCCC(COC(=O)c2cccnc2)(COC(=O)c2cccnc2)C1O)c1cccnc1`, the entry is “inactive”; as for `NC(N)=NCCCCN=C(N)N`, “inactive”.
Turning to `CN(C)c1cc2c(Nc3ccc4c(cnn4Cc4ccccc4)c3)ncnc2cn1`, the Potency entry is “inactive”.
On to `CC(C)=CCNc1ncnc2c1ncn2[C@@H]1O[C@H](CO)[C@@H](O)[C@H]1O`, for which the Potency entry was “inactive”.
On the same count and under the same terms, to `Oc1ccc(CCNCCCCCCNCCc2ccccc2)cc1O` belongs “inactive”; to `Cc1nn(-c2ccccc2)c(C)c1/C=N/N1CCN(Cc2ccccc2)CC1`, “inactive”.
The same measure, in the same setting: to `COC(=O)[C@H]1[C@H]2C[C@@H]3c4[nH]c5cc(OC)ccc5c4CCN3C[C@H]2C[C@@H](OC(=O)/C=C/c2ccc(O)c(OC)c2)[C@@H]1OC` belongs “inactive”; to `COc1cccc2c1[C@@H]1CN(CCCCn3c(=O)[nH]c4c(sc5ncc(-c6ccccc6)nc54)c3=O)C[C@@H]1CO2`, “inactive”.
Same read-out and setting: to `Cn1cnc2c(NCc3ccccc3)nc(NCCO)nc21` belongs “inactive”; to `CCCc1c2oc(C(=O)O)cc(=O)c2cc2c(=O)cc(C(=O)O)n(CC)c12`, “inactive”.

The target in a further assay is Phospholipid hydroperoxide glutathione peroxidase GPX4 (Homo sapiens) (UniProt P36969). Put plainly: Primary qHTS Assay for Inhibitors of Recombinant Selenoprotein Glutathione Peroxidase 4 (GPX4) (AID 1845192). Note: nearly all actives have a fitted effect of over 65% in size. The following applies: recombinant GPX4, GR-coupled NADPH fluorescence, 15 min; series mostly up to 50 µM. In a few lines: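 NADPH consumption followed by fluorescence at 340/450 nm, t=0 and after 15 min at room temperature. Reaction started with cumene hydroperoxide (0.5 mM final) after 30 min compound–GPX4 preincubation; final 200 nM GPX4, 100 nM GR, 1 mM GSH, 0.5 mM NADPH.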
Phospholipid hydroperoxide glutathione peroxidase GPX4 (Homo sapiens), sequence (P36969 whole entry, looked up): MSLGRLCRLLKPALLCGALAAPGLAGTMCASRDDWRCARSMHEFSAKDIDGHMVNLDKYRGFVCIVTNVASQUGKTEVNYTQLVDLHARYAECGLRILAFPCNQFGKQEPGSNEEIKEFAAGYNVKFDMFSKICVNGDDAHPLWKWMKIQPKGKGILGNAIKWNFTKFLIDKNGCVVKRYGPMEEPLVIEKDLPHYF
Take `O=[N+]([O-])c1ccc(-c2nc(-c3ccc(F)cc3)c(-c3ccncc3)[nH]2)cc1`: the Potency entry is “inactive”.
Still for that read-out and setting: to `COC(=O)C1=CO[C@@H](O)[C@@H]2C(CO)=CC[C@H]12` belongs “inactive”; to `Clc1ccc2c(c1)N=C(N1CCNCC1)c1ccccc1N2`, “inactive”.
The same measure, in the same setting: as for `CC(C)N(CCC(=O)c1ccc2ccccc2c1)Cc1ccccc1`, the entry is “inactive”; as for `O=C1NC(c2cccc([N+](=O)[O-])c2)=CCN1c1ccccc1O`, “inactive”; as for `Nc1ncnc2n[nH]c(Nc3ccc(F)cc3)c12`, “inactive”.
For `O=C1NC(=O)/C(=C/c2ccc3c(c2)OC(F)(F)O3)S1`, the Potency entry is “inactive”.
Still for that read-out and setting: as for `N[C@@H](Cn1ccc(=O)c(O)c1)C(=O)O`, the entry is “inactive”; as for `CN1CCCN=C1/C=C/c1cccs1`, “inactive”.
Consider `CCOC(=O)NNc1nncc2ccccc12`, for which the Potency entry is “inactive”.
Regarding `C[N+](C)(C)CCO`, the Potency result was “inactive”.
Still for that read-out and setting: to `O=C(O)CCCC[C@@H]1SC[C@@H]2NC(=O)N[C@@H]21` belongs “inactive”.
Turning to `CCN(CC)CCNC(=O)c1ccc(NS(C)(=O)=O)cc1`, the Potency result was “inactive”.
Same read-out and setting: as for `COc1ccccc1N1CCN(CCN2C(=O)CC3(CCCC3)CC2=O)CC1`, the entry is “inactive”.
Still for that read-out and setting: to `[O-][n+]1cccc(/C(Cl)=N/OC[C@@H](O)CN2CCCCC2)c1` belongs “inactive”.
In the case of `NC(N)=NCCCCN=C(N)N`, the Potency entry is “inactive”.
In the case of `CN(C)c1cc2c(Nc3ccc4c(cnn4Cc4ccccc4)c3)ncnc2cn1`, the Potency result is “inactive”.
Same read-out and setting: to `Cc1nn(-c2ccccc2)c(C)c1/C=N/N1CCN(Cc2ccccc2)CC1` belongs “inactive”; to `COc1cccc2c1[C@@H]1CN(CCCCn3c(=O)[nH]c4c(sc5ncc(-c6ccccc6)nc54)c3=O)C[C@@H]1CO2`, “inactive”.
Turning to `Cn1cnc2c(NCc3ccccc3)nc(NCCO)nc21`, the Potency entry was “inactive”.

The record behind these values is PubChem BioAssay (NCATS).
